Laboratory results as given in PubChem BioAssay AID720597 (Broad Institute, 2013).
Entries with a potency or affinity are not part of this list. The source made the active and inactive calls.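 How the source made its calls: active means fitted half-maximal dose no more than twice the top valid tested dose, for compounds that lower signal; inconclusive means fit invalid, or curve flat with activity between -70 and -30; inactive means potency past limit, curve flat within ±30, or signal increasing.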

Each molecule was assayed against NAD-dependent protein deacylase sirtuin-5, mitochondrial (Homo sapiens) (UniProt Q9NXA8) (assay: blockers of sirtuin-5 peptide desuccinylation – biochemical, fluorescence imaging, cherry-pick, set 6, dose response (AID 720597;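 further: lower AMC signal can also come from blocking the trypsin step; 0% = median of neutral control wells and -100% = median of positive control wells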)). Details: Purified SirT5, succinyl-peptide-AMC/trypsin fluorescence; series mostly up to 15 µM; activity change, negative = inhibition: at the top concentration.
NAD-dependent protein deacylase sirtuin-5, mitochondrial (Homo sapiens), sequence (Q9NXA8 whole entry, looked up): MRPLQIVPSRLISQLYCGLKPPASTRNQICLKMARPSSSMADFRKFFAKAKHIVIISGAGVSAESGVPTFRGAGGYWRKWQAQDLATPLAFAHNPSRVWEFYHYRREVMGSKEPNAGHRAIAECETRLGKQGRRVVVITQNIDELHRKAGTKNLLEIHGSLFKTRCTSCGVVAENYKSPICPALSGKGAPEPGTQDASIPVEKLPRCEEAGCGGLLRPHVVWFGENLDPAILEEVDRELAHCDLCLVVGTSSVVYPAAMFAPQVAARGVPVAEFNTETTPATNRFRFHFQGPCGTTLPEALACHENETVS

Activity change, negative = inhibition, inactive:
COc1ccc(S(=O)(=O)Nc2ccc3c(c2)C(=O)N([C@H](C)CO)C[C@@H](C)[C@H](CN(C)S(=O)(=O)c2ccc(Cl)cc2)OCCCC[C@H](C)O3)cc1 3.8%
C[C@H]1CCCCO[C@H](CN(C)S(=O)(=O)c2ccc(Cl)cc2)[C@@H](C)CN([C@@H](C)CO)C(=O)c2cc(NS(=O)(=O)c3ccc(F)cc3)ccc2O1 -3.99%
C[C@@H]1CN([C@@H](C)CO)S(=O)(=O)c2ccc(C3=CCCCC3)cc2O[C@@H]1CN(C)C(=O)Cc1ccccc1 -17.8%
C[C@H]1CN([C@@H](C)CO)C(=O)c2cc(C#CCN(C)C)cnc2O[C@H]1CN(C)Cc1ccncc1 -5.33%
C[C@@H](O)C#Cc1ccc([C@@H]2[C@H]3CN(C(=O)c4cccc(F)c4)CCCCN3[C@H]2CO)cc1 -5.1%
C[C@@H]1CCCCO[C@@H](CN(C)Cc2ccc(C(F)(F)F)cc2)[C@H](C)CN([C@@H](C)CO)C(=O)c2cc(NS(=O)(=O)c3cccs3)ccc2O1 -23.6%
C[C@@H]1CN([C@H](C)CO)C(=O)c2cc(C#CC(C)(C)O)cnc2O[C@H]1CN(C)C(=O)CC1CC1 26.7%
CC(C)NC(=O)N1CCCCN2[C@H](C1)[C@@H](c1ccc(C#CC3CC3)cc1)[C@@H]2CO -14.1%
C[C@H]1CN([C@@H](C)CO)C(=O)Cc2cc(NC(=O)CCCCCC(=O)Nc3ccccc3N)ccc2O[C@@H]1CN(C)Cc1ccc(Oc2ccccc2)cc1 -8.2%
CO[C@@H](CN(C)Cc1ccc2c(c1)OCO2)[C@@H](C)CN(C(=O)Nc1ccc(F)cc1)[C@H](C)CO -0.984% [at 16 µM]
COc1ccc(S(=O)(=O)Nc2ccc3c(c2)CC(=O)N([C@H](C)CO)C[C@H](C)[C@@H](CN(C)CC2CCCCC2)O3)cc1 24.7%
COc1ccc(NC(=O)N[C@@H]2CC[C@H](CCn3cc(-c4ccc(OC)cc4)nn3)O[C@@H]2CO)cc1 33.9%
